A number with no mark means an inactive call. For some of these results: Measured potencies and affinities stand elsewhere. Calls of active or inactive are those of the source. Unless noted, how the calls were made is not given here.
What was measured:
[1] = antimalarial activity against Dd2 strain (AID 2302;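 active means growth inhibition above 50% at the single 2 µM test dose, taken to imply half-maximal potency below 2 µM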;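 further: 0% = DMSO untreated growth and 100% = chloroquine plus artemisinin killed control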); details: P. falciparum Dd2 in RBCs, LDH growth readout, 72 h; at 2 µM; stronger effect = higher value
[2] = HepG2 cytotoxicity, primary screen, cytotoxicity control for P. falciparum antimalarial project, cell-based, ATP luminescence (AID 2303;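 active means inhibition above 50%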;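 further: 0% = DMSO wells and 100% = digitonin-killed cells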); details: HepG2 viability, 24-48 h, at 10 µM, stronger effect = higher value
[3] = biological target: L-lactate dehydrogenase (Plasmodium falciparum (isolate CDC / Honduras)) (UniProt Q27743); experiment: PfLDH activity inhibition – cell lysate, 3D7 strain, counter-screen for P. falciparum growth inhibition project (AID 2304);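 further: 0% = vehicle and 100% = reference inhibitor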; details: P. falciparum 3D7 crude extract, LDH APAD/NBT absorbance; at 2 µM; stronger effect = higher value
[4] = inhibition of 3D7 malaria parasite growth – strain 3D7 (AID 2306);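 further: 0% = DMSO wells and 100% = chloroquine plus artemisinin control wells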; details: P. falciparum 3D7 erythrocytic growth, LDH absorbance, 72 h; at 2 µM; stronger effect = higher value
[5] = biological target: Calcium-dependent protein kinase 1 (Plasmodium falciparum (isolate 3D7)) (UniProt P62344); experiment: PfCDPK1 kinase inhibitors, biochemical, TCAMS library (AID 1159585; cut-off not given, nearly all actives have IC50 up to about 0.98 µM;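 further: inhibitors leave more ATP so luminescence rises with inhibition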); details: recombinant PfCDPK1, Kinase-Glo ATP depletion luminescence
[6] = biological target: Plasmodium falciparum protein kinase 6 (PK6, PF3D7_1337100) (UniProt Q8IDW1); experiment: PfPK6 kinase inhibitors, biochemical, TCAMS library (AID 1159586); details: recombinant PfPK6, Kinase-Glo ATP depletion luminescence
[7] = biological target: Protein kinase 7 (PK7), Plasmodium falciparum 3D7 (PF3D7_0213400) (UniProt Q7YTF7); experiment: inhibition of Plasmodium PK7 catalytic activity – biochemical, TCAMS antimalarial set, Kinase-Glo luminescence (AID 1159587); details: recombinant PfPK7, Kinase-Glo ATP depletion luminescence
[8] = biological target: Calcium-dependent protein kinase 4 (Plasmodium falciparum (isolate 3D7)) (UniProt Q8IBS5); experiment: PfCDPK4 kinase inhibitors, biochemical, TCAMS library (AID 1159588; cut-off not given, nearly all actives have IC50 up to about 0.91 µM); details: recombinant PfCDPK4, Kinase-Glo ATP depletion luminescence
Chain of Calcium-dependent protein kinase 4 (Plasmodium falciparum (isolate 3D7)) (Q8IBS5 whole entry, looked up): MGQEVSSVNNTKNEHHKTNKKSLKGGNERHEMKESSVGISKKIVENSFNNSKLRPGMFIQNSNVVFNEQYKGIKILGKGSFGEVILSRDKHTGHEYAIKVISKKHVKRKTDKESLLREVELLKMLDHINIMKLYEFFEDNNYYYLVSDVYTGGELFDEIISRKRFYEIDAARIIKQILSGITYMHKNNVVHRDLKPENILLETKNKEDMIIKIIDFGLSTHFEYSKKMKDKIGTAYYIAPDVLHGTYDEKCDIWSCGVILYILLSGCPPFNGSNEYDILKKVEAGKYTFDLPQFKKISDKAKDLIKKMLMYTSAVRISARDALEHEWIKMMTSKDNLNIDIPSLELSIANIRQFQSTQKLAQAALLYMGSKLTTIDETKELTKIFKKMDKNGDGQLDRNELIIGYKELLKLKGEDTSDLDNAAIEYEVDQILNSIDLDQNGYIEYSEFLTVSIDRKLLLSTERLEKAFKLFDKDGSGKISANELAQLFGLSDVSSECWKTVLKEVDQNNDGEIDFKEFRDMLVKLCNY

Chain of Protein kinase 7 (PK7), Plasmodium falciparum 3D7 (PF3D7_0213400) (Q7YTF7 1-343): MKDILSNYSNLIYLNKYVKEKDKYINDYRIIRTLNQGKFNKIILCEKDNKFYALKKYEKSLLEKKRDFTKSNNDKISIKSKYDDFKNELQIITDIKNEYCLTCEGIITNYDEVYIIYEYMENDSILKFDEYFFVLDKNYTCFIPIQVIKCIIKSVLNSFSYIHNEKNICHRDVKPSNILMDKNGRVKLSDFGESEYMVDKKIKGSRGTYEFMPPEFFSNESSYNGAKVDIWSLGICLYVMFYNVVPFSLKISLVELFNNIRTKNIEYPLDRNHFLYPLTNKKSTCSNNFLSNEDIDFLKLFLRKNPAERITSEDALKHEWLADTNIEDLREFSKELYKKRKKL
Chain of Calcium-dependent protein kinase 1 (Plasmodium falciparum (isolate 3D7)) (P62344 whole entry, looked up): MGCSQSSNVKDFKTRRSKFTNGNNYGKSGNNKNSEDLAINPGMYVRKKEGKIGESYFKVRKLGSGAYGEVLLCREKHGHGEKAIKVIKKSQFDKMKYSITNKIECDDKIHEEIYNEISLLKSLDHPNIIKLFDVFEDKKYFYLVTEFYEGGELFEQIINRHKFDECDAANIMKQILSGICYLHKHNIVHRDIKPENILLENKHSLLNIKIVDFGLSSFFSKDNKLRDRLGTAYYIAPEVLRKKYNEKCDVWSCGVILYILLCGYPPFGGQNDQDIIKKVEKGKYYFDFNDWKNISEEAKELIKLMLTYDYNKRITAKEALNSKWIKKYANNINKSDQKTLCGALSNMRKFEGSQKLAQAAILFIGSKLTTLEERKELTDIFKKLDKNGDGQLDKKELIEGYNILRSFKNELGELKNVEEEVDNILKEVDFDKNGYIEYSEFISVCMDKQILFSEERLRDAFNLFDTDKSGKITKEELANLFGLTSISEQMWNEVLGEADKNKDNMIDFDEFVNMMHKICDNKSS
Chain of L-lactate dehydrogenase (Plasmodium falciparum (isolate CDC / Honduras)) (Q27743 whole entry, looked up): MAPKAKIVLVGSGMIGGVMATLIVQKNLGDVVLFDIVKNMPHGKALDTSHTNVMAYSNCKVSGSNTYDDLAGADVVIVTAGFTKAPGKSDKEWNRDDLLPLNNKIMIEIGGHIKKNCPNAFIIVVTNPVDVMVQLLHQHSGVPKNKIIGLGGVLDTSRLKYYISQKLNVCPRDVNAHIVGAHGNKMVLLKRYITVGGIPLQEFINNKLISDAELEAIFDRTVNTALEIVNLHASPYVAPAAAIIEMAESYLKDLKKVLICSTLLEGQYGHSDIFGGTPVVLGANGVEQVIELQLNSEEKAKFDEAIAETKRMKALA
Chain of Plasmodium falciparum protein kinase 6 (PK6, PF3D7_1337100) (Q8IDW1 1-305): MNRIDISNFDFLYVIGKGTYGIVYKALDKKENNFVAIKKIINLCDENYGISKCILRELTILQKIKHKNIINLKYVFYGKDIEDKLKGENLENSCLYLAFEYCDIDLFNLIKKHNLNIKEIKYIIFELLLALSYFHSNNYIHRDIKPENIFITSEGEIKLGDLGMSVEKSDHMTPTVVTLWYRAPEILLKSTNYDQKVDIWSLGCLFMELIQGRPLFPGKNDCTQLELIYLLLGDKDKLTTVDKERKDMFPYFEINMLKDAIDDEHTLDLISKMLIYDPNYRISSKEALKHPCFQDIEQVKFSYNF

Row | SMILES | growth inhibition [1] | inhibition [2] | inhibition [3] [%] | growth inhibition [4] | outcome [5] | outcome [6] | outcome [7] | outcome [8]
1 | NC(N)=NC(=O)Nc1cc(Cl)c(Cl)c(Br)c1 | 99% (active) | 16% | -2 | 99% (active) | inactive | inactive | inactive | inactive
2 | COc1ccc(-c2cccc(NC(=O)c3ccc(F)cc3)c2)cc1CN1CCCN(C)CC1 | 35% | 26% | 2 | 101% (active) | inactive | inactive | inactive | inactive
3 | Cc1ccc(F)c(OCC2CCCN(c3ccc(C(=O)NC4CC4)cn3)C2)c1 (stereo not drawn) | 94% (active) | 3% | -3 | 96% (active) | inactive | inactive | inactive | inactive
4 | Cc1cc2nc(/N=C(\N)NC(=O)NC3CCCCC3)nc(C)c2cc1C | 98% (active) | 20% | 2 | 94% (active) | inactive | inactive | inactive | inactive
5 | Cc1[nH]c2ccccc2c1C1CCN(CCCCNC(=O)c2ccc(-c3ccc(C#N)cc3)cc2)CC1 | 97% (active) | 19% | -3 | 101% (active) | inactive | inactive | inactive | inactive
6 | Cc1ccc(NC(=O)c2ccc(CN3CCCN(Cc4cccc(Cl)c4)CC3)cc2)cc1C | 18% | 41% | 2 | 84% (active) | inactive | inactive | inactive | inactive
7 | COc1ccc(C=NNc2nc(-c3ccccc3)cc(=O)[nH]2)cc1OC | 93% (active) | 22% | 4 | 92% (active) | inactive | inactive | inactive | inactive
8 | Oc1ccc(CCNCc2ccc(OCc3ccccc3)c(OCc3ccccc3)c2)cc1 | 9% | 31% | -3 | 88% (active) | inactive | inactive | inactive | inactive
9 | CCC(=O)Nc1ccc(C(O)CN2CCC3(C=Cc4ccccc4O3)CC2)cc1 (stereo not drawn) | 47% | 48% | -1 | 93% (active) | inactive | inactive | inactive | inactive
10 | O=C(NCCN1CCOCC1)c1ccc(CNC(=O)c2ccc(O)c(-c3ccc(Cl)c(Cl)c3)c2)cc1 | 55% (active) | 3% | -1 | 87% (active) | inactive | inactive | inactive | inactive
11 | CN(Cc1cccc(C#N)c1)C1CCN(c2cc(NC(=O)c3cccc(F)c3)ccn2)CC1 | 15% | -1% | -3 | 98% (active) | inactive | inactive | inactive | inactive
12 | CC(=NN=C(N)N)c1ccc2c(c1)Cc1ccccc1-2 | 10% | 44% | 5 | 101% (active) | inactive | inactive | inactive | inactive
13 | Oc1ccc(CCNCCCCCCNCCc2ccc(Cl)c3ccccc23)cc1O | 1% | 22% | -4 | 99% (active) | inactive | inactive | inactive | inactive
14 | N#Cc1cccc(-c2nc(NCc3cccc(C(F)(F)F)c3)nn2-c2cccc(C(F)(F)F)c2)c1 | 88% (active) | 12% | 3 | 94% (active) | inactive | inactive | inactive | inactive
15 | O=c1cc(NCCCNCc2cccc3c2OC(F)(F)O3)[nH]c2ccccc12 | 15% | 4% | 7 | 88% (active) | inactive | inactive | inactive | inactive
16 | CCc1c(CCNCCCCCCNC(C)Cc2ccc3c(c2CC)OCO3)ccc(OC)c1OC (stereo not drawn) | 64% (active) | 100% (active) | 0 | 101% (active) | inactive | inactive | inactive | inactive
17 | Cc1nccn1Cc1cc(C(C)(C)C)c(O)c(C(C)(C)C)c1 | -4% | 8% | -5 | 99% (active) | inactive | inactive | inactive | inactive
18 | Cc1cnc(NCCc2ccc(F)cc2)nc1NCCC(=O)Nc1ccccc1 | 17% | 3% | 6 | 89% (active) | inactive | inactive | inactive | inactive
19 | Nc1ccc(-c2cnc3[nH]cc(-c4ccc(C(=O)O)cc4)c3c2)cn1 | 99% (active) | 48% | 1 | 97% (active) | inactive | inactive | inactive | inactive
20 | CCn1c(-c2nc(-c3ccc4c(c3)OCO4)cnc2N)nc2cnccc21 | 98% (active) | 94% (active) | -7 | 100% (active) | inactive | inactive | inactive | inactive
21 | CN1CCN(CCCN(Cc2ccc(-c3cccc(CNCc4ccc5c(c4)OCO5)c3)cc2)C(=O)NC2CCCCC2)CC1 | 92% (active) | 31% | 4 | 95% (active) | inactive | inactive | inactive | inactive

Row | SMILES | growth inhibition [1] | inhibition [2] | inhibition [3] [%] | growth inhibition [4] | outcome [5] | outcome [6] | outcome [7] | outcome [8]
22 | CC(ON1C(N)=NC(N)=NC1(C)C)c1ccccc1 (stereo not drawn) | 58% (active) | 65% (active) | 0 | 96% (active) | inactive | inactive | inactive | inactive
23 | O=C(Nc1ccc(-c2nc3ccccc3[nH]2)cc1)C1CCN(Cc2ccc(F)cc2)CC1 | 91% (active) | 13% | 1 | 102% (active) | inactive | inactive | inactive | inactive
24 | CCN(CC)CCCC(C)Nc1cc(C=Cc2ccccc2Cl)nc2cc(Cl)ccc12 (stereo not drawn) | 77% (active) | 0% | -2 | 99% (active) | inactive | inactive | inactive | inactive
25 | Cc1ccc2c(NN=Cc3cccc([N+](=O)[O-])c3)cc(C)nc2c1 | 97% (active) | 33% | 5 | 102% (active) | inactive | inactive | inactive | inactive
26 | Fc1cccc(COc2ccc(Nc3ncnc4sc(C#Cc5ncc[nH]5)cc34)cc2Cl)c1 | 95% (active) | 55% (active) | -3 | 100% (active) | inactive | inactive | inactive | inactive
27 | Cc1cc(CN2CCCN(c3ccc4c(c3)CCN(Cc3ccc(-c5ncc[nH]5)cc3)CC4)CC2)n(C)n1 | 8% | 5% | 5 | 86% (active) | inactive | inactive | inactive | inactive
28 | CCCCN1C(=O)[C@H]2CC(=O)CC(C3CCCCC3)[C@H]2C1=O (stereo partly drawn) | 1% | -1% | -5 | 97% (active) | inactive | inactive | inactive | inactive
29 | CCOc1ccc(C2CCN(CCN3CCC(NC(=O)c4ccc(-c5ccc(C(F)(F)F)cc5)cc4)CC3)CC2)c(OCC2CC2)c1 | 65% (active) | 13% | -9 | 99% (active) | inactive | inactive | inactive | inactive
30 | O=c1c2sc(-c3ccc(Cl)cc3)cc2ncn1Cc1ccc(OCCN2CCCC2)c2ccccc12 | 81% (active) | 38% | 1 | 100% (active) | inactive | inactive | inactive | inactive
31 | Cc1cccc(Cn2nc(-c3ccccc3)c(N3CCCCC3)cc2=O)c1 | -2% | 29% | 0 | 98% (active) | inactive | inactive | inactive | inactive
32 | CC(=O)C=C1CC(=O)N(C[C@@H](O)[C@H]2O[C@@H]3OC(C)(C)O[C@@H]3[C@H]2O)c2ccccc2N1 | 2% | -8% | 3 | 90% (active) | inactive | inactive | inactive | inactive
33 | c1ccc2[nH]c(-c3ccc(-c4ccc(CN5CCN(CCN6CCOCC6)CC5)cc4)cc3)nc2c1 | 99% (active) | 43% | -1 | 98% (active) | inactive | inactive | inactive | inactive
34 | Nc1ccc(-c2csc(Nc3ccncc3)n2)cc1 | 50% (active) | 12% | -3 | 95% (active) | inactive | inactive | inactive | inactive
35 | COc1ccc2nc(C)cc(Nc3ccc(Oc4ccc(Br)c5ccccc45)c(Cl)c3)c2c1 | 101% (active) | 100% (active) | -3 | 100% (active) | inactive | inactive | inactive | inactive
36 | COc1cccc2cc(C(=O)N[C@@H](CC(C)C)C(=O)N[C@H](/C=N/N3CC(=O)NC3=O)CC(C)C)oc12 | 64% (active) | 3% | 2 | 86% (active) | inactive | inactive | inactive | inactive
37 | COc1ccc2cc(C=NNc3nc4ccccc4[nH]3)c(Cl)nc2c1 | 90% (active) | 2% | -2 | 100% (active) | inactive | inactive | inactive | inactive
38 | CCCNC(=O)C1CCN(C(c2ccc(Cl)cc2)c2ccc(Cl)cc2)CC1 | 96% (active) | 7% | 4 | 98% (active) | inactive | inactive | inactive | inactive
39 | Nc1ncc(-c2ccc3nccc(-c4ccncc4)c3c2)cc1S(=O)(=O)N1CCOCC1 | 99% (active) | 39% | -1 | 100% (active) | inactive | inactive | inactive | inactive
40 | COc1cc(CS(C)(=O)=O)ccc1Nc1nccc(-c2c(-c3cccc(NC(=O)c4c(F)cccc4F)c3)nn3ccccc23)n1 | 71% (active) | 46% | 3 | 92% (active) | inactive | inactive | inactive | inactive
41 | O=C(Cc1ccc(-c2ccccc2)cc1)N[C@H]1CCN(Cc2ccc(OCCCN3CCCCC3)cc2)C1 | 27% | 36% | 0 | 99% (active) | inactive | inactive | inactive | inactive

Source: PubChem BioAssay
